Drawing on PubChem BioAssay (NCATS), this text covers Potency for 31 compounds.

Experiment [1] has as its target Cytochrome P450 1A2 (Homo sapiens) (UniProt P05177). In words: p450-cyp1a2 (AID 410; calls by dose curve; further: potency means the concentration at half of the fitted maximal effect). A digest of the protocol:
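20nM CYP1A2, 100uM Luciferin-ME (=Km), 100mM KPO4; cpd 10 min RT; +NADPH regen, 60 min RT; stop/detect 20 min; luminescence. Normalized to furafylline 57 uM = full inhibition.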

Experiment [2] addresses Mitogen-activated protein kinase 10 (Mus musculus) (UniProt Q61831). In words: JNK3 AlphaScreen Assay (AID 530; active means well fitted curve in either direction with a large enough effect, not every such curve was filed as active;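 further: kinase came from lysate of stimulated human HepG2 cells; signal reports phosphorylation of biotinylated GST-cJun 1-79 at Ser73 with 10 µM ATP; series mostly up to about 57 µM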). A digest of the protocol: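 Biotinylated GST-cJun(1-79) served as substrate for JNK3 in HepG2 lysates stimulated with IL-1beta and TNF-alpha. ATP was 10 uM final, pH 7.6. Ser73 phosphorylation was quantified by AlphaScreen (680 nm excitation).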
(In general: In Alpha technology, singlet oxygen from a donor bead excites a nearby acceptor bead.)

For experiment [3], the target named is 3',5'-cyclic-AMP phosphodiesterase 4B (Homo sapiens) (UniProt Q07343). In words: qHTS Assay for Inhibitors of PDE-IV (AID 607; active means well fitted activation curve with a large enough effect in the main read-out, with a control signal flat, not every such curve was filed as active). A digest of the protocol: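 ACTOne HEK293 cells carry a modified cAMP-gated CNG channel and express endogenous PDE4; plated 1000 cells/well, compounds up to 22.9 uM final. Membrane-potential dye fluorescence (ex 535/em 590) was read; parental cells received 10 uM forskolin + 100 uM RO 20-1724.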
Chain of 3',5'-cyclic-AMP phosphodiesterase 4B (Homo sapiens) (Q07343 whole entry, looked up): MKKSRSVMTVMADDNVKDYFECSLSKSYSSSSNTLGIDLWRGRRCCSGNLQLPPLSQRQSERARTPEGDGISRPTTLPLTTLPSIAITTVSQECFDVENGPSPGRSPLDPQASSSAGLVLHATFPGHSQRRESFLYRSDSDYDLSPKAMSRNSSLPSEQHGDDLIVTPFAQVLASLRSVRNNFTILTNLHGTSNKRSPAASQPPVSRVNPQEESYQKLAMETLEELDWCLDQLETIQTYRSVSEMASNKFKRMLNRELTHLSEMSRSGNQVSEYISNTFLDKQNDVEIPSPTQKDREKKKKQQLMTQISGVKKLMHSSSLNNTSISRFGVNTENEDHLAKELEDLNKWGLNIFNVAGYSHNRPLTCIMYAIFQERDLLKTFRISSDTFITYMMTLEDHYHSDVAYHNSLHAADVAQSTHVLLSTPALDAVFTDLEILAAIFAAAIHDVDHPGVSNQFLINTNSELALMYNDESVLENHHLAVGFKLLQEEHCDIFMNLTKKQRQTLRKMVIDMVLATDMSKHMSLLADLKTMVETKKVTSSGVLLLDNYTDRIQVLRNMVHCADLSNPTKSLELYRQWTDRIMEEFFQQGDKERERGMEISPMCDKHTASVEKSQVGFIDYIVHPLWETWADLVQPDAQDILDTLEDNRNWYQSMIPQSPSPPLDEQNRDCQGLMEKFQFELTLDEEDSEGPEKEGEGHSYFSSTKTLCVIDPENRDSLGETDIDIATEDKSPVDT
In general terms: qHTS replaces the single test concentration by a dilution series.

For experiment [4], the target named is Cytochrome P450 3A4 (Homo sapiens) (UniProt P08684). In words: qHTS Assay for Activators of Cytochrome P450 3A4 (AID 885). Further: nearly all actives have a fitted effect of over 65% in size. Put shortly:
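CYP3A4 activity: Luciferin-PPXE O-dealkylation, 25uM substrate, 200mM KPO4, RT throughout. Read-out is luciferase luminescence; higher values reflect activation.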

Experiment [5] has as its target Cytochrome P450 2C19 (Homo sapiens) (UniProt P33261). In words: qHTS Assay for Inhibitors and Substrates of Cytochrome P450 2C19 (AID 899). Further: nearly all actives have a fitted effect of over 60% in size. Further: potency means the concentration at half of the fitted maximal effect. A digest of the protocol: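 NADPH-dependent conversion of Luciferin-H EGE (10uM, at KM) by 5nM enzyme in 50mM KPO4, 60 min at 37C following 10 min compound preincubation. Stopped with luciferin detection buffer; luminescence read after 20 min.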

Experiment [6] deals with Cytochrome P450 2C9 (Homo sapiens) (UniProt P11712). As to the kind of experiment: qHTS Assay for Inhibitors and Substrates of Cytochrome P450 2C9 (AID 883). Further: nearly all actives have a fitted effect of over 60% in size. Further: potency means the concentration at half of the fitted maximal effect. Put shortly:
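A luminogenic readout tracked human CYP2C9 (10nM) converting deoxyluciferin (100uM, at KM) in 25mM KPO4 during 60 min at 37C with regenerated NADPH. Values normalized to 57uM sulphaphenazole as complete inhibition.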

Experiment [7] concerns the target Cytochrome P450 2D6 (Homo sapiens) (UniProt P10635). As to the kind of experiment: qHTS Assay for Inhibitors and Substrates of Cytochrome P450 2D6 (AID 891).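 Further: luciferin methyl ether substrate demethylated by CYP2D6 with NADPH regeneration; nearly all actives have a fitted effect of over 60% in size.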 Put shortly: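 Luminescent read-out of luciferin formed by 5 nM human CYP2D6 demethylating 30 uM Luciferin-ME EGE (Km level) over 60 min at room temperature after NADPH regeneration addition. Data normalized to full inhibition by 1.43 uM quinidine.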

The target in experiment [8] is Cytochrome P450 3A4 (Homo sapiens) (UniProt P08684). In words: qHTS Assay for Inhibitors and Substrates of Cytochrome P450 3A4 (AID 884). Further: potency means the concentration at half of the fitted maximal effect; nearly all actives have a fitted effect of over 50% in size. Put shortly: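 Luminescent readout of luciferin produced by CYP3A4 (20 nM) dealkylation of Luciferin-PPXE, 25 uM (its KM). NADPH-driven reaction ran 60 min at RT after 10 min compound preincubation; data scaled to 57 uM ketoconazole as 100% inhibition.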
Chain of Cytochrome P450 3A4 (Homo sapiens) (P08684 whole entry, looked up): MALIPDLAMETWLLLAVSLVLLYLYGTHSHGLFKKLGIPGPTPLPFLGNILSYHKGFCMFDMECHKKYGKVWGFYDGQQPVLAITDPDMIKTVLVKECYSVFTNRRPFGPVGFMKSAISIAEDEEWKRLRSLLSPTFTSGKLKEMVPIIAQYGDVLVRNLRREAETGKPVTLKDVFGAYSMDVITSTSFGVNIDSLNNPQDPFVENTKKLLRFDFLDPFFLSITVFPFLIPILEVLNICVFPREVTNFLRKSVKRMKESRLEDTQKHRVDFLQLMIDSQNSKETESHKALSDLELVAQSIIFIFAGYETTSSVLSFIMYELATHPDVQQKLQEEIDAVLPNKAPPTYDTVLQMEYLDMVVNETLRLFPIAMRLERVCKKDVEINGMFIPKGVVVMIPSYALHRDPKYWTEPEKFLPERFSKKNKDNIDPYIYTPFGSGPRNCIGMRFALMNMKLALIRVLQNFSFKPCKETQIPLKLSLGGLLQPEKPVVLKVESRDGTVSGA

Inconclusive results are not listed. Activity calls are given as the source filed them. Unless noted, the call rests on the fitted dose curve; in most records, active means well fitted curve in the direction sought with a large enough effect; inconclusive means small, poorly fitted or top-dose-only effect, or another doubt; inactive means no such curve, though single readings can be large; an effect the other way counts as inactive or inconclusive.

Chain of Cytochrome P450 2C9 (Homo sapiens) (P11712 whole entry, looked up): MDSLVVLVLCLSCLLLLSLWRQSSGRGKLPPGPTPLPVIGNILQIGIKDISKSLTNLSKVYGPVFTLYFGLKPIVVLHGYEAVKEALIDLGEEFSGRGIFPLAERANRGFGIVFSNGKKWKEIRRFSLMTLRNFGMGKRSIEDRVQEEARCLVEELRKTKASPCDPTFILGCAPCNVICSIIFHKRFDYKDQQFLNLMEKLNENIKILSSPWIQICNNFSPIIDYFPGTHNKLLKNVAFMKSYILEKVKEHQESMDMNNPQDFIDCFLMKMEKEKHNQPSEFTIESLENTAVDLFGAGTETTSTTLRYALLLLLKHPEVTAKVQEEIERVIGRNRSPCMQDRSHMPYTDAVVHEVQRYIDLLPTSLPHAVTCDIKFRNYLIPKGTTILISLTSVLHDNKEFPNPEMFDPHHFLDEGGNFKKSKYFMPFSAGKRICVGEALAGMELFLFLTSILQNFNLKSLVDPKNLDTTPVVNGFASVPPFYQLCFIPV
Chain of Cytochrome P450 2C19 (Homo sapiens) (P33261 whole entry, looked up): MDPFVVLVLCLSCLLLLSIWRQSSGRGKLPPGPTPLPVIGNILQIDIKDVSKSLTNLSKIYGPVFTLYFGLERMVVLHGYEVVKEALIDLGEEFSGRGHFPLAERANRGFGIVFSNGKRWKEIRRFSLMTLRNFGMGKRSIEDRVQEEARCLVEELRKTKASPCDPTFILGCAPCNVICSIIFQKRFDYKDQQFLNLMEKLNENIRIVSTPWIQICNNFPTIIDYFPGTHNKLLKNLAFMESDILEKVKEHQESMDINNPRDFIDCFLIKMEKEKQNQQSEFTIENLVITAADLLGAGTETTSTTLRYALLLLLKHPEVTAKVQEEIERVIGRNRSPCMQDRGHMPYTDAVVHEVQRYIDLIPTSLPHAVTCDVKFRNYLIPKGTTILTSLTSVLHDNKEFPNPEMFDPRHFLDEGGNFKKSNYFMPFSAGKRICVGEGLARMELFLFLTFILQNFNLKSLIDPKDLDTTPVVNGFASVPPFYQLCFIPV
Chain of Cytochrome P450 1A2 (Homo sapiens) (P05177 whole entry, looked up): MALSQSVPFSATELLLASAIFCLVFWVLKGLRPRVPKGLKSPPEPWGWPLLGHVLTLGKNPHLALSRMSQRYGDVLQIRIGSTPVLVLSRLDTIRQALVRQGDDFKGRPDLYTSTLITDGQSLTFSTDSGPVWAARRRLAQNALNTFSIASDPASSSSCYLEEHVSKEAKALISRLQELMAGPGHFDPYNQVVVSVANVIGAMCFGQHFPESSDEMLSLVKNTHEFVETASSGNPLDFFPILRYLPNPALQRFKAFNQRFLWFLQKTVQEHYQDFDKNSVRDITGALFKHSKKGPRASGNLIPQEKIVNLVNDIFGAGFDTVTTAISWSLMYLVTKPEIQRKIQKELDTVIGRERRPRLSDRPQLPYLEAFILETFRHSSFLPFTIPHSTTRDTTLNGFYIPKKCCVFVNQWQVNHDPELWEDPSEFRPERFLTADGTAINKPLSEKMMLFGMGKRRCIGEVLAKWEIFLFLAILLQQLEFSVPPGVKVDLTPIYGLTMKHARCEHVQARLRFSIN
Chain of Cytochrome P450 2D6 (Homo sapiens) (P10635 whole entry, looked up): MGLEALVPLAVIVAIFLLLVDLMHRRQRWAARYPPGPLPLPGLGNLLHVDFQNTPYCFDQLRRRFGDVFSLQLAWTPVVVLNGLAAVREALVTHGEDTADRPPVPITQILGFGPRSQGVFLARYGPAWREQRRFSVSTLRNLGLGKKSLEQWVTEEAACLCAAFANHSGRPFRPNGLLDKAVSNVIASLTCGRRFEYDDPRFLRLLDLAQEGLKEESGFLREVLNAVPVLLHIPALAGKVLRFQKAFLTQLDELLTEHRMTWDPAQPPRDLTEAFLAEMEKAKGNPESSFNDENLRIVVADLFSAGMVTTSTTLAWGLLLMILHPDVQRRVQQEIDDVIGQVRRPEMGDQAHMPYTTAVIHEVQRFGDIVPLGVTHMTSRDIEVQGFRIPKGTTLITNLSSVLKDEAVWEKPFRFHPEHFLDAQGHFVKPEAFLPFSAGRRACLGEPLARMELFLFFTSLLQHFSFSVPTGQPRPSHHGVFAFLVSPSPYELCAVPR

Turning to `C[C@@H](C(=O)NCc1nc2ccccc2[nH]1)[C@@H]1C[C@@]1(C)[C@@H](NC(=O)OCc1ccccc1)c1ccccc1`, the Potency in experiment [1] is 12.6 µM (active). Further, the Potency result in experiment [2], in experiment [3] and in experiment [4] was “inactive” each time.

Consider `C[C@@H](C(=O)NCc1ccc(S(C)(=O)=O)cc1)[C@@H]1C[C@@]1(C)[C@@H](NC(=O)OCc1ccccc1)c1ccccc1`, for which the results for the Potency in experiment [1] and in experiment [5] were 15.8 µM (active) and 1.26 µM (active), respectively. Besides, the Potency entry in experiment [2], in experiment [3] and in experiment [4] was “inactive” each time.

On to `C[C@H](CO)NC(=O)[C@@H]1C[C@H]1[C@@H](NP(=O)(c1ccccc1)c1ccccc1)c1ccccc1`, for which the Potency entry in experiment [1], in experiment [2], in experiment [3] and in experiment [4] was “inactive” each time.

For the compound `COC(=O)[C@@]1(Cc2ccc(OC)cc2)[C@H]2c3cc(C(=O)N4CCCC4)n(Cc4ccc(Cl)c(C(F)(F)F)c4)c3C[C@H]2CN1C(=O)c1ccccc1`, the Potency in experiment [1] was 12.6 µM (active). Also, the Potency entry in experiment [2], in experiment [3] and in experiment [4] was “inactive” throughout.

Regarding `C[C@@H](C(=O)Nc1ccc2ccccc2c1)[C@@H]1C[C@@]1(C)[C@@H](NC(=O)c1ccncc1Cl)c1ccccc1`, the Potency in experiment [1] is 25.1 µM (active). The Potency result in experiment [2], in experiment [3] and in experiment [4] was “inactive” throughout.

For `CC(C)=C1C(=O)C(c2ccccc2)=C2CN3C(=O)N(CCc4ccccc4)C(=O)[C@]3(Cc3ccccc3)[C@H]21`, the Potency result in experiment [1], in experiment [2], in experiment [3] and in experiment [4] was “inactive” throughout.

Turning to `COC(=O)C1CC1C(NC(=O)[C@H]1CCCCN1)c1ccccc1` (some centres undefined), the Potency entry in experiment [1], in experiment [2], in experiment [3] and in experiment [4] was “inactive” each time.

Turning to `CCCC/C=C/C(NC(=O)c1ccco1)c1ccccc1` (centres undefined), in experiment [1], the Potency was 5.01 µM (active). The Potency result in experiment [2], in experiment [3] and in experiment [4] was “inactive” in each case.

Regarding `C[C@@H](C(=O)O)[C@H]1C[C@]1(C)[C@H](NC(=O)OCc1ccccc1)c1ccccc1`, the Potency entry in experiment [1], in experiment [2], in experiment [3] and in experiment [4] was “inactive” each time. For the same compound, the Potency in experiment [5] is 7.94 µM (active).

For the compound `CC1=C(C(=O)OCc2ccccc2)C(c2ccc([N+](=O)[O-])cc2)NC(=O)N1CCCCCC(=O)O` (centres undefined), the Potency in experiment [1] was 15.8 µM (active). Besides, the Potency result in experiment [2], in experiment [3] and in experiment [4] was “inactive” in each case.

Take `COC(=O)[C@H]1C[C@@H]1[C@H](NC(=O)c1cnccn1)c1ccccc1`: the Potency in experiment [1] is 15.8 µM (active). In addition, the Potency result in experiment [2], in experiment [3] and in experiment [4] was “inactive” throughout.

As to `CC(C)c1cccc2nc3c(c([Si](C)(C)C)c12)Cn1c-3cccc1=O`, the Potency in experiment [1] was 15.8 µM (active). Further, the Potency result in experiment [2], in experiment [3] and in experiment [4] was “inactive” in each case.

In the case of `COC(=O)[C@@]1(Cc2ccc(F)cc2)[C@@H]2C(=CC(=O)[C@H]2CC(=O)C(=O)N(C)C)CN1C(=O)c1ccccc1`, the Potency result in experiment [1], in experiment [2], in experiment [3] and in experiment [4] was “inactive” in each case.

Take `COC(=O)C1(Cc2ccccc2)C=C2C(=C(C)C(=O)C2C)CN1` (centres undefined): the Potency in experiment [1] is 10 µM (active). Further, the Potency entry in experiment [2], in experiment [3] and in experiment [4] was “inactive” in each case.

For the compound `COC(=O)[C@@H]1C[C@H]1[C@@H](NC(=O)c1cc(C)on1)c1ccccc1`, the Potency in experiment [1] is 20 µM (active). Moreover, the Potency entry in experiment [2], in experiment [3] and in experiment [4] was “inactive” in each case.

Regarding `CCCC/C=C/C(NC(=O)C(C)(C)C)c1ccccc1` (centres undefined), in experiment [1], the Potency is 20 µM (active). Moreover, the Potency result in experiment [2], in experiment [3] and in experiment [4] was “inactive” each time.

Consider `CC[C@H]1C2=C3C(CC[C@H]4C(OC)OC[C@](C)([C@@H]34)N(C(=O)OC(C)(C)C)C2)C(CO)C1CO` (some centres undefined), for which the Potency in experiment [1] was 12.6 µM (active). Moreover, the Potency entry in experiment [2], in experiment [3] and in experiment [4] was “inactive” throughout.

For `C[C@@H](C(=O)Nc1ccc2ccccc2c1)[C@@H]1C[C@@]1(C)[C@@H](NC(=O)Oc1ccc(F)cc1)c1ccccc1`, the Potency entry in experiment [1], in experiment [2], in experiment [3] and in experiment [4] was “inactive” each time.

Take `CCCC1(C(=O)OC)C=C2C(=C(C)C(=O)C2C)CN1` (centres undefined): the Potency entry in experiment [1], in experiment [2], in experiment [3] and in experiment [4] was “inactive” throughout.

Take `CC1=C(C(=O)OCc2ccccc2)C(c2ccc(Cl)cc2)NC(=O)N1CCCCCC(=O)O` (centres undefined): the Potency in experiment [1] was 25.1 µM (active). Besides, the Potency entry in experiment [2], in experiment [3] and in experiment [4] was “inactive” in each case.

`COC(=O)[C@@H]1C[C@H]1[C@@H](NC(=O)c1cccnc1)c1ccccc1`: the Potency in experiment [1] was 12.6 µM (active). Moreover, the Potency result in experiment [2], in experiment [3] and in experiment [4] was “inactive” each time.

For `NCCC[C@@H](CC(=O)N[C@@H]1CCNC[C@H]1C(=O)N[C@H](CC(=O)N[C@@H](CCC(=O)O)CC(=O)O)Cc1ccccc1)NC(=O)C[C@H](Cc1c[nH]c2ccccc12)NC(=O)[C@@H]1CNCC[C@H]1N`, the Potency entry in experiment [1], in experiment [2], in experiment [6], in experiment [7] and in experiment [5] was “inactive” throughout.

`CCCC[C@@H]1C[C@H]1C(NC(=O)c1cccs1)c1ccc(-c2ccccc2)cc1` (some centres undefined): the results for the Potency in experiment [1] and in experiment [6] were 2 µM (active) and 1.58 µM (active), respectively. Besides, the Potency result in experiment [2] and in experiment [4] was “inactive” each time.

For the compound `CCCC[C@@H]1C[C@H]1C(NC(=O)c1ccco1)c1ccc(C(=O)OC)cc1` (some centres undefined), the Potency in experiment [1] was 3.98 µM (active); in experiment [6], 0.794 µM (active). Moreover, the Potency entry in experiment [2] and in experiment [4] was “inactive” in each case.

`CCCC[C@@H]1C[C@H]1C(NC(=O)c1ccccc1)c1ccccc1C(F)(F)F` (some centres undefined): the Potency is 10 µM (active) in experiment [1], 1.26 µM (active) in experiment [6] and 0.501 µM (active) in experiment [5]. Besides, the Potency result in experiment [2] and in experiment [4] was “inactive” in each case.

With `O=C(NCCc1c[nH]c2ccccc12)[C@@H]1C[C@H]1[C@@H](NP(=O)(c1ccccc1)c1ccccc1)c1ccccc1`, the Potency in experiment [1] was 15.8 µM (active); in experiment [6], 0.251 µM (active); in experiment [8], 1.26 µM (active); in experiment [5] it was 6.31 µM (active). In addition, the Potency entry in experiment [2] and in experiment [4] was “inactive” each time.

Consider `O=C(Cc1ccccc1I)Nc1ccccc1`, for which the Potency in experiment [1] was 12.6 µM (active); in experiment [5] it was 6.31 µM (active). In addition, the Potency result in experiment [2] and in experiment [3] was “inactive” each time.

Consider `COC(=O)[C@@]1(Cc2ccccc2)[C@H]2c3cc(C(=O)N(C)C)n(Cc4ccsc4Br)c3C[C@H]2CN1C(=O)c1ccccc1`, for which the Potency entry in experiment [1], in experiment [2] and in experiment [4] was “inactive” throughout. Also, the values for the Potency in experiment [6], in experiment [8] and in experiment [5] were 3.98 µM (active), 1.58 µM (active) and 2 µM (active), respectively.

With `C[C@@H](C(=O)Nc1ccc2ccccc2c1)[C@@H]1C[C@@]1(C)[C@@H](NC(=O)c1cnccn1)c1ccccc1`, the Potency in experiment [1] is 12.6 µM (active); in experiment [6] it was 0.0631 µM (active). For the same compound, the Potency entry in experiment [2] and in experiment [4] was “inactive” each time.

As to `CCCC[C@@H]1C[C@H]1C(NC(=O)c1ccccc1)c1ccccc1` (some centres undefined), the Potency was 2.51 µM (active) in experiment [1], 7.94 µM (active) in experiment [6] and 0.398 µM (active) in experiment [5]. The Potency entry in experiment [2] and in experiment [4] was “inactive” in each case.

As for `CC[C@H]1C(=O)OC[C@@H]1Cc1cncn1C`, the Potency entry in experiment [1], in experiment [2], in experiment [3], in experiment [7] and in experiment [5] was “inactive” each time.
